Measured values: PubChem BioAssay (Tox21)
Unmarked numbers belong to inactive results. Inconclusive results are not listed. Entries that show only a call come without a potency. Active and inactive are the calls of the source. Unless noted, the call rests on the fitted dose curve; in most records, active means well fitted curve in the direction sought with a large enough effect in the repeat runs; inconclusive means weak or mixed curves; inactive means no such curve, though single readings can be large; an effect the other way counts as inactive or inconclusive.

Key:
[1] = qHTS assay to identify small molecule antagonists of the estrogen related receptor (ERR) signaling pathway from Tox21 library - cell viability counter screen (AID 1224834); further: nearly all actives have a fitted effect of over 30% in size; further: potency means the concentration at half of the fitted maximal effect
Procedure, shortened: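 ERR reporter cells, 2,000 per well, rested 6 h, then exposed to compound in DMSO for 17.5 hours at 37 C. Viability read as fluorescence after 30 min with CellTiter-Fluor.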

[2] = biological target: Luciferin 4-monooxygenase (Photinus pyralis) (UniProt P08659); assay: qHTS assay to identify small molecule inhibitors of firefly luciferase (AID 1224835); further: nearly all actives have a fitted effect of over 25% in size; further: potency means the concentration at half of the fitted maximal effect
Procedure, shortened: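 Inhibition of purified Photinus luciferase is measured by luminescence. Substrate levels (D-luciferin, ATP) sit at their KM values. Each compound is tested in a concentration series.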

[3] = qHTS assay to identify small molecule agonists of the constitutive androstane receptor (CAR) signaling pathway - cell viability counter screen (AID 1224836); further: nearly all actives have a fitted effect of over 45% in size; further: potency means the concentration at half of the fitted maximal effect
Procedure, shortened: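 Fluorescence from CellTiter-Fluor indicates live cells after 23 h exposure. The human hepatoma line expresses hCAR and a CYP2B6-2.2kb reporter. Incubation medium contains 0.75 uM PK11195 (final).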

[4] = qHTS assay to identify small molecule antagonists of the constitutive androstane receptor (CAR) signaling pathway - cell viability counter screen (AID 1224837); further: nearly all actives have a fitted effect of over 45% in size; further: potency means the concentration at half of the fitted maximal effect
Procedure, shortened: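 HepG2 cells stably carrying hCAR and CYP2B6-2.2kb reporter, stimulated with 50 nM CITCO and compounds at 15 concentrations for 23 h at 37 C. Viability measured by CellTiter-Fluor fluorescence.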

[5] = biological target: Nuclear receptor subfamily 1 group I member 3 (Homo sapiens) (UniProt Q14994); assay: qHTS assay to identify small molecule antagonists of the constitutive androstane receptor (CAR) signaling pathway (AID 1224838); further: nearly all actives have a fitted effect of over 40% in size; further: potency means the concentration at half of the fitted maximal effect
Procedure, shortened: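 HepG2 cells stably carrying hCAR and a CYP2B6-2.2kb luciferase reporter, seeded 4 hrs before compound (15 concentrations). Stimulated with 50 nM CITCO for 24 hr at 37 C. ONE-Glo luminescence read after 30 min at room temperature.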

[6] = biological target: Nuclear receptor subfamily 1 group I member 3 (Homo sapiens) (UniProt Q14994); assay: qHTS assay to identify small molecule agonists of the constitutive androstane receptor (CAR) signaling pathway (AID 1224839); further: nearly all actives have a fitted effect of over 15% in size; further: potency means the concentration at half of the fitted maximal effect
Procedure, shortened: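 Stable hCAR/CYP2B6-2.2kb HepG2 line in DMEM with 10% FBS; compounds (15 concentrations) and 0.75 uM PK11195 final, 24 h at 37 C/5% CO2, then ONE-Glo luminescence after 30 min.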

[7] = qHTS assay to identify small molecule antagonists of the estrogen related receptor signaling pathway with the pleiotropic PPARgamma coactivator (PGC) from Tox21 10K library - cell viability counter screen (AID 1224840; active means well fitted cell-killing curve with a large enough effect in the repeat runs, not every such curve was filed as active; further: nearly all actives have a fitted effect of over 40% in size; further: potency means the concentration at half of the fitted maximal effect)
Procedure, shortened: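 PGC/ERR cells (2,000/well) plated 6 h, then compound-treated for 17.5 h at 37 C. Viability measured by CellTiter-Fluor fluorescence after 30 min at 37 C, multiplexed with the pathway assay.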

[8] = qHTS assay to identify small molecule antagonists of the estrogen related receptor signaling pathway with the pleiotropic PPARgamma coactivator (PGC) from Tox21 10K library (AID 1224841; call rule not given here; further: actives are mostly falling curves and most rising ones were filed inactive; nearly all actives have a fitted effect of over 50% in size; further: potency means the concentration at half of the fitted maximal effect)
Procedure, shortened: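 PGC/ERR cell line, 2,000 cells/well, pre-incubated 6 hours at 37 C, then exposed to compounds for 18 hours at 37 C; luciferase read with One-Glo luminescence after 30 min at room temperature.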

[9] = qHTS assay to identify small molecule agonists of the estrogen related receptor signaling pathway with the pleiotropic PPARgamma coactivator (PGC) from Tox21 10K library (AID 1224842); further: nearly all actives have a fitted effect of over 15% in size
Procedure, shortened: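 Luminescence from One-Glo (30 min, room temperature) measured after PGC/ERR cells had 18 h at 37 C with pinned compound (23 nL in DMSO). Cells had been seeded at 2,000 per well and pre-incubated 6 h.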

[10] = biological target: Thyrotropin receptor (Homo sapiens) (UniProt P16473); assay: qHTS assay to identify small molecule agonists of the thyroid stimulating hormone receptor (TSHR) signaling pathway (AID 1224843; calls by dose curve; further: nearly all actives have a fitted effect of over 45% in size; further: potency means the concentration at half of the fitted maximal effect)
Procedure, shortened: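 HEK293 cells stably bearing the thyrotropin receptor were plated at 800 cells/well and challenged with compound (30 min, RT). Accumulated cAMP was quantified via cAMP-d2 competing for cryptate-tagged antibody.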

[11] = qHTS assay to identify small molecule agonists of the hypoxia (HIF-1) signaling pathway - cell viability counter screen (AID 1224844; calls by dose curve; further: nearly all actives have a fitted effect of over 50% in size; further: potency means the concentration at half of the fitted maximal effect)
Procedure, shortened: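 HRE-bla ME-180 cells, 2,000/well in 0.5% dialyzed FBS medium, treated 17 h at 37C with compounds. Viability read in the same wells as the bla reporter, by CellTiter-Glo luminescence after 30 min at room temperature.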

[12] = qHTS assay to identify small molecule agonists of H2AX (AID 1224845; active means well fitted activation curve with a large enough effect in the signal ratio in the repeat runs, not every such curve was filed as active; the % refers to the signal ratio)
Procedure, shortened: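 Phospho-H2AX Ser139 measured by HTRF (ex 320 nm; em 665 and 620 nm) after 24 hr antibody incubation. Compounds, 15 concentrations, 0.76% DMSO, were applied to CHO-K1 cells for 3hr at 37C before lysis.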

[13] = qHTS assay to identify small molecule agonists of the hypoxia (HIF-1) signaling pathway (AID 1224846; active means well fitted activation curve with a large enough effect in the signal ratio in the repeat runs, not every such curve was filed as active; the % refers to the signal ratio)
Procedure, shortened: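 HRE-bla ME-180 beta-lactamase reporter cells in medium with 0.5% dialyzed FBS, pre-incubated 5 h then exposed to compounds 17 h at 37C, 5% CO2; reporter induction read with CCF4-AM FRET substrate.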

[14] = qHTS assay to identify small molecule agonists of H2AX - cell viability counter screen (AID 1224847; calls by dose curve; further: top concentration of the series differs between compounds; nearly all actives have a fitted effect of over 30% in size)
Procedure, shortened: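 Viability of CHO-K1 (wild type) cells after 3 hr compound exposure was measured by CellTiter-Glo luminescence.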

[15] = qHTS assay to identify small molecule antagonists of the estrogen related receptor (ERR) signaling pathway from Tox21 library (AID 1224848); further: nearly all actives have a fitted effect of over 50% in size; further: potency means the concentration at half of the fitted maximal effect
Procedure, shortened: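 Reading was by luminescence 30 min after ONE-Glo addition. Before that, ERR cells at 2,000 per well had rested 6 h at 37 C/5% CO2 and then received pin-tooled compounds in DMSO for 18 h at 37 C.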

[16] = qHTS assay to identify small molecule agonists of the estrogen related receptor (ERR) signaling pathway from Tox21 library (AID 1224849; calls by dose curve; further: nearly all actives have a fitted effect of over 15% in size); settings: ERR reporter cell line, ONE-Glo luciferase, 18 h; at 92.4 µM (top of the series) unless noted
Procedure, shortened: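 ERR reporter cells (NTP line) pre-incubated 6 hours at 37 C, then exposed to compounds for 18 hours at 37 C. ONE-Glo luciferase luminescence was read after 30 minutes at room temperature.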

[17] = qHTS RealTime-Glo MT Cell Viability Assay in HepG2 cells - 24 hour (AID 1224867); further: nearly all actives have a fitted effect of over 50% in size
Procedure, shortened: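 HepG2 cells were seeded at 600 cells/well together with NanoLuc luciferase and a cell-permeant prosubstrate, preincubated 5 h at 37 C/5% CO2, then pin-dosed with compounds in DMSO. Nonlytic luminescence from viable cells was read at each time point.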

[18] = qHTS RealTime-Glo MT Cell Viability Assay in HEK293 cells - 32 hour (AID 1224868); further: nearly all actives have a fitted effect of over 50% in size; further: potency means the concentration at half of the fitted maximal effect
Procedure, shortened: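 HEK293 cells were seeded at 600 cells/well together with NanoLuc luciferase and cell-permeant prosubstrate, preincubated 5 h at 37 C/5% CO2, then given compound in DMSO by pintool. Luminescence from viable-cell prosubstrate reduction was read repeatedly over 40 h.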

[19] = A CellTox Green Cytotoxicity Assay to monitor cytotoxicity in HEK293 cells - 0 hour (AID 1224869); further: nearly all actives have a fitted effect of over 50% in size
Procedure, shortened: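 HEK293 cells, 600/well, were preincubated 5 hours and then exposed to compounds at 37 C for up to 40 hours. A cell-impermeant cyanine dye staining dead-cell DNA was read by fluorescence at 0, 8, 16, 24, 32 and 40 h time points.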

[20] = qHTS RealTime-Glo MT Cell Viability Assay in HepG2 cells - 40 hour (AID 1224870); further: nearly all actives have a fitted effect of over 50% in size
Procedure, shortened: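 Real-time viability: cells seeded at 600 per well together with NanoLuc and cell-permeant prosubstrate, compounds added after 5 h incubation. Luminescence tracked at 0, 8, 16, 24, 32 and 40 h of exposure.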

Chain of Nuclear receptor subfamily 1 group I member 3 (Homo sapiens) (Q14994 whole entry, looked up): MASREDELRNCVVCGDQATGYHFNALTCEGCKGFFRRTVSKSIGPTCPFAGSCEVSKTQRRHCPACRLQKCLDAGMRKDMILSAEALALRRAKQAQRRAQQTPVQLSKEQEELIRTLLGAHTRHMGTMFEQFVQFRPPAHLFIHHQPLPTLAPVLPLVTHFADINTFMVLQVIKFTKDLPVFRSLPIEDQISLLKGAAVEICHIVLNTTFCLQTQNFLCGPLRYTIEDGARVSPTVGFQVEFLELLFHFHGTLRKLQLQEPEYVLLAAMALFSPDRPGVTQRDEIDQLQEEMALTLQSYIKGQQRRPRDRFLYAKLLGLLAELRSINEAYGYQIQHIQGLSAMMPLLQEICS
Chain of Luciferin 4-monooxygenase (Photinus pyralis) (P08659 whole entry, looked up): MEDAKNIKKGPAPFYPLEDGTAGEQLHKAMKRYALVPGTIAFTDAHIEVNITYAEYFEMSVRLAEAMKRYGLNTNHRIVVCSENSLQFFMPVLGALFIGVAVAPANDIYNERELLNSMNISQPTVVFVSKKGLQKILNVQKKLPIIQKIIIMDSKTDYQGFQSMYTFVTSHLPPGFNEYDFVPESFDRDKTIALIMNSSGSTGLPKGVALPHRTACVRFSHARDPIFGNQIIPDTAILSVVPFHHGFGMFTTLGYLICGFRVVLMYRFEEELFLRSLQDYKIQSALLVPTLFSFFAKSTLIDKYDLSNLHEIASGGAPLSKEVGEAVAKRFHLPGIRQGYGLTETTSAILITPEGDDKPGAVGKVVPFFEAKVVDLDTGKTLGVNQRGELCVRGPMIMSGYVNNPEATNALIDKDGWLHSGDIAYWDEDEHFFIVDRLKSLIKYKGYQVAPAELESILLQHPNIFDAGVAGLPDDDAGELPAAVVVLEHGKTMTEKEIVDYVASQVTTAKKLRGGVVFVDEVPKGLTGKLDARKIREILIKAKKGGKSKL
Chain of Thyrotropin receptor (Homo sapiens) (P16473 whole entry, looked up): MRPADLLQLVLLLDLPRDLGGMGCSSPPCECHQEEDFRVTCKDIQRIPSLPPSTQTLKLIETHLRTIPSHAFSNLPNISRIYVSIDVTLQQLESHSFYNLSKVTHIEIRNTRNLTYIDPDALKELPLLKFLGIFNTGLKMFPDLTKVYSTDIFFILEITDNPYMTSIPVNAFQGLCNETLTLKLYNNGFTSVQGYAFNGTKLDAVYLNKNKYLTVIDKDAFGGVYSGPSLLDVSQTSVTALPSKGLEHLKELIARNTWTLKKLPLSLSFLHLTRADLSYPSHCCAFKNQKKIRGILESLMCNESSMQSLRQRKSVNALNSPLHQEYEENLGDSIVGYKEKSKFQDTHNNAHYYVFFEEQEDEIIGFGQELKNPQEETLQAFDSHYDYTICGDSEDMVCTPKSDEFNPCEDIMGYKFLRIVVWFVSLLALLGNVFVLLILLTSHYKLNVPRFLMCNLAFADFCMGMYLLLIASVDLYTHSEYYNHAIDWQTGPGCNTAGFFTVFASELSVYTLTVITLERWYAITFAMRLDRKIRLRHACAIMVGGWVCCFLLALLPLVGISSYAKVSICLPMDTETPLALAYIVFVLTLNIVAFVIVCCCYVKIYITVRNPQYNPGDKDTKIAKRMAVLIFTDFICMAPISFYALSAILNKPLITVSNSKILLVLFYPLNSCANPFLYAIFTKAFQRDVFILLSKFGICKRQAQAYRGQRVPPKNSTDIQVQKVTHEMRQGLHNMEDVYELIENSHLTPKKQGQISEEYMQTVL

Structure (SMILES)	Potency [1]	Potency [2]	Potency [3]	Potency [4]	Potency [5]	Potency [6]	Potency [7]	Potency [8]	outcome [9]	Potency [10]	Potency [11]	Potency [12]	outcome [13]	Potency [14]	Potency [15]	activity change, positive = activation [16]	Potency [17]	Potency [18]	Potency [19]	Potency [20]
CC(=O)C(Cl)Cl	inactive	inactive	inactive	inactive	inactive	inactive	inactive	inactive	inactive	inactive	inactive	inactive	inactive	inactive	inactive	4.96%	inactive	inactive	inactive	–
O=P(O)(Oc1ccccc1)Oc1ccccc1	inactive	inactive	inactive	inactive	inactive	inactive	inactive	–	–	inactive	inactive	inactive	inactive	inactive	–	–	inactive	inactive	inactive	inactive
CC1CCCCC1NC(=O)Nc1ccccc1 (stereo not given)	inactive	35.6 µM (active)	inactive	inactive	inactive	30.6 µM (active)	inactive	inactive	inactive	inactive	inactive	inactive	inactive	inactive	inactive	4.71%	inactive	–	inactive	inactive
COc1cccc2c1cc([N+](=O)[O-])c1c(C(=O)O)cc3c(c12)OCO3	30.6 µM (active)	71 µM (active)	27.3 µM (active)	27.3 µM (active)	12.2 µM (active)	inactive	30.6 µM (active)	inactive	inactive	inactive	54.9 µM (active)	–	–	inactive	4.86 µM (active)	-37.1%	inactive	2.45 µM (active)	inactive	inactive
CSc1ccc(C(=O)C(C)(C)N2CCOCC2)cc1	inactive	inactive	inactive	inactive	inactive	30.6 µM (active)	inactive	–	inactive	2.73 µM (active)	inactive	inactive	inactive	inactive	–	-13.8%	inactive	inactive	inactive	inactive
CC(Oc1ccc(Oc2ncc(C(F)(F)F)cc2Cl)cc1)C(=O)O (stereo not given)	inactive	inactive	inactive	inactive	inactive	inactive	inactive	27.3 µM (active)	inactive	inactive	15.5 µM (active)	inactive	–	inactive	–	-29.5%	inactive	inactive	inactive	inactive
Nc1ccccc1Cl	inactive	inactive	inactive	inactive	inactive	inactive	inactive	–	–	inactive	inactive	inactive	inactive	inactive	–	–	inactive	inactive	inactive	inactive
C[C@@H]1CN(C2CCC(C#N)(c3ccc(F)cc3)CC2)CC[C@]1(C(=O)O)c1ccccc1 (stereo not given in full)	inactive	inactive	inactive	inactive	inactive	inactive	inactive	inactive	inactive	inactive	inactive	inactive	–	inactive	inactive	0.0799% [at 42.5 µM]	inactive	inactive	inactive	inactive
CCN(CC)c1nc(C)cc(OP(=S)(OC)OC)n1	inactive	inactive	inactive	inactive	inactive	48.6 µM (active)	inactive	–	–	inactive	inactive	inactive	inactive	inactive	–	–	inactive	inactive	inactive	inactive
CC(C=O)Cc1ccc2c(c1)OCO2 (stereo not given)	inactive	inactive	inactive	inactive	inactive	inactive	inactive	–	–	inactive	inactive	inactive	inactive	inactive	–	–	inactive	inactive	inactive	inactive
O=C(O)c1cccc(Cl)c1	inactive	inactive	inactive	inactive	inactive	inactive	inactive	–	–	inactive	inactive	inactive	inactive	inactive	–	–	inactive	inactive	inactive	inactive
CC(N)=S	inactive	inactive	inactive	inactive	inactive	inactive	inactive	–	–	inactive	inactive	inactive	inactive	inactive	–	–	inactive	inactive	inactive	inactive
Cc1ncc2n1-c1ccc(Cl)cc1C(c1ccccc1F)=NC2	inactive	inactive	inactive	inactive	inactive	inactive	inactive	inactive	–	inactive	inactive	inactive	inactive	inactive	inactive	12.1% [at 42.5 µM]	inactive	–	inactive	inactive
CCCCc1c(C)nc(NCC)[nH]c1=O	inactive	inactive	inactive	inactive	inactive	inactive	inactive	inactive	inactive	inactive	inactive	inactive	inactive	inactive	inactive	5.33%	inactive	–	inactive	inactive
Fc1cc(Br)ccc1CBr	inactive	inactive	inactive	inactive	inactive	inactive	inactive	–	–	inactive	inactive	inactive	inactive	inactive	–	–	inactive	inactive	inactive	inactive
